This note sets out measurements from PubChem BioAssay AID1117319 (Southern Research Institute, 2015).

Each structure is given as a SMILES string. Where “and” joins values, the source holds several entries; their conditions need not be identical. Equal values may be shown once. About 1,500 (0.58%) of roughly 260,000 compounds were called active. Roughly 5% stayed inconclusive and do not appear here. Not all results are given here. Results with a measured potency or affinity are listed apart. A number with no mark means an inactive call.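 Rule for the calls: active = inhibition above a set limit at one or more doses, reproduced on every date tested; inconclusive = results disagree between test dates, or hit never tested in dose response; inactive = the rest.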

The target in the test is Virion infectivity factor (Human immunodeficiency virus type 1 group M subtype B (isolate BH10)) + Virion infectivity factor (Human immunodeficiency virus type 1 group M subtype B (isolate BRU/LAI)) + Virion infectivity factor (Human immunodeficiency virus type 1 group M subtype B (isolate PCV12)) + Virion infectivity factor (Human immunodeficiency virus type 1 group M subtype B (isolate HXB2)) + DNA dC->dU-editing enzyme APOBEC-3G (Homo sapiens) (UniProt P69720+P69721+P69722+P69723+Q9HC16). Nature of the test: HIV-1 Vif–A3G interaction blockers – biochemical, TR-FRET, GST-Vif 1-94, biotin-A3G peptide, dose response retest, primary screen (AID 1117319).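 Note: Vif residues 1-94 fused to GST binding biotinylated APOBEC3G peptide 110-148; 0% = full assay without inhibitor and 100% = GST in place of GST-Vif.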 Conditions: TR-FRET GST-Vif / biotin-A3G peptide binding; stronger effect = higher value. (TR-FRET usually uses a lanthanide donor and a delayed reading to cut background.)
In the case of `O=C(CNC(=O)c1cccc(Cl)c1)NCCCSc1ccccc1`, the inhibition (as a rule, the change of the read-out against control, counted positive when it falls) was -1.26%.

Regarding `Nc1nc(N)c2cc(Sc3ccc(Cl)cc3)ccc2n1`, the inhibition was -22.4%.

On to `Cc1cc(-c2ccccc2)n(-c2ccccc2)n1`, for which the inhibition was 3.24%.

In the case of `Cc1cc(-c2ccco2)n(CC(=O)O)n1`, the inhibition is 5.45%.

Turning to `COc1ccc(NC(=S)NCCc2c[nH]c3ccccc23)c(OC)c1`, the inhibition was 20.9%.

Turning to `COc1ccc(NC(=S)NCCc2ccccc2)c(OC)c1`, the inhibition was 18.1%.

Take `COc1cc(OC)cc(C(=O)N2CCCC(c3nc(-c4ccc(C)o4)no3)C2)c1` (stereo unspecified): the inhibition is 32.4%.

Take `COc1cccc(CN2CC(C(=O)N(C)CCCC3CCCC3)CCC2=O)c1` (stereo unspecified): the inhibition is -1.28%.

Regarding `Cc1ccc2[nH]c(=O)c(C(c3nnnn3C3CCCC3)N3CCCc4ccccc43)cc2c1` (stereo unspecified), the inhibition was 16.5%.

Turning to `CCC(C)(C)n1nnnc1C(c1cc2cc(OC)ccc2[nH]c1=O)N1CCc2ccccc21` (stereo unspecified), the inhibition was 3.72% and -1.49%.

For the molecule `O=c1cc(CSc2nnc(Nc3ccccc3F)s2)nc2sccn12`, the inhibition was -10.7%.

As to `COc1cc(C(=O)NCC(c2ccco2)N2CCCC2)ccc1OCc1ccccc1` (stereo unspecified), the inhibition was 3.67%.

With `COc1ccccc1C(CNC(=O)c1ccc(OCc2c(C)noc2C)cc1)N1CCCC1` (stereo unspecified), the inhibition was 7.05%.

On to `Cc1ccc(NC(=O)COC(=O)CN2CCSC2=O)cc1Cl`, for which the inhibition was 7.83%.

`Cc1ccc(/C=C2/CNC/C(=C/c3ccc(C)cc3)C2=O)cc1`: the inhibition was 4.14%.

Turning to `Cc1ccc(/C=N/N=C/c2ccc(C)cc2)cc1`, the inhibition was 1.03%.

For `Cc1nc2ccccc2n1CCN1CCOCC1`, the inhibition was -1%.

For the molecule `COC(=O)c1nn(-c2ccc(Oc3ccccc3)cc2)c(=O)cc1O`, the inhibition is 2.63%.

For `Nc1ccc(S(=O)(=O)N2CCOCCOCCOCCOCCOCC2)cc1`, the inhibition was 1.81%.

For `C=C(C)C(=O)OCC(=O)NCc1ccccc1`, the inhibition was -3.45%.

`Oc1ccc(/C=N/NC2=NCCCCC2)cc1`: the inhibition was 27.5%.

For `Oc1ccccc1/C=N/NC1=NCCCCC1`, the inhibition is -2.42%.

As to `O=C(O)c1cccc(S(=O)(=O)Nc2cccc(S(=O)(=O)N3CCCCCC3)c2)c1`, the inhibition is 4%.

Take `Cc1cccc(N(Cc2ccccc2F)S(C)(=O)=O)c1`: the inhibition was 22.4%.

`c1coc(C2=Nc3cccc4cccc(c34)N2)c1`: the inhibition was 8.06%.

In the case of `CC(C)C1=Nc2cccc3cccc(c23)N1`, the inhibition was -3.35%.

Consider `COc1ccc(C2=Nc3cccc4cccc(c34)N2)cc1`, for which the inhibition is -2.87%.

Turning to `Fc1ccc(C2=Nc3cccc4cccc(c34)N2)cc1`, the inhibition was -0.82%.

For `CC(=C\c1ccccc1)/C=C1/SC(=S)N(CCC(=O)O)C1=O`, the inhibition is -2.12%.

Take `CC(=C\c1ccccc1)/C=C1/SC(=S)N(CCCC(=O)O)C1=O`: the inhibition is 2.05%.

For `CC(=C\c1ccccc1)/C=C1/SC(=O)N(CCCC(=O)Nc2ccc(C(=O)O)cc2)C1=O`, the inhibition is 0.71%.

As to `CC(=O)c1ccc(NC(=O)CCCN2C(=O)/C(=C/C(C)=C/c3ccccc3)SC2=S)cc1`, the inhibition is 4.61%.

On to `CC1=C(C(=O)N(C)C)C(c2cccs2)NC(=O)N1` (stereo unspecified), for which the inhibition was 4.4%.

With `O=C(CS(=O)(=O)c1ccc(F)cc1)N1CCN(c2ccccc2)CC1`, the inhibition is -1.09%.

With `c1ccc(Nc2ccccc2)cc1`, the inhibition was -0.33%.

`Cc1ccc(Nc2ccccc2)cc1`: the inhibition was 6.07%.

In the case of `Cc1cc(NC(=O)CSc2nnc(C)n2-c2ccccc2)no1`, the inhibition was 1.46%.

On to `COC(=O)[C@@H](NC(=O)O[C@H]1C(=O)c2ccc(OC)cc2O[C@@H]1c1ccc2c(c1)OCO2)C(C)C`, for which the inhibition is 12.9%.

On to `COc1ccc2c(c1)O[C@H](c1ccc3c(c1)OCO3)[C@@H](OC(=O)N[C@H]1CCCc3ccccc31)C2=O`, for which the inhibition is 4.66%.

Consider `CC(OC(=O)CCc1nc2ccccc2[nH]c1=O)C(=O)c1ccccc1` (stereo unspecified), for which the inhibition is 6.75%.

On to `CC1Cc2ccccc2N1Cc1nc2cc(Cl)ccc2c(=O)[nH]1` (stereo unspecified), for which the inhibition is 7.91%.

Consider `COC(=O)c1ccc2c(=O)[nH]c(CN3c4ccccc4CC3C)nc2c1` (stereo unspecified), for which the inhibition is 8.14%.

On to `O=C(Cn1cnc2ccccc21)NCCCN1CCOCC1`, for which the inhibition is -5.55%.

`O=C(NNS(=O)(=O)c1ccccc1[N+](=O)[O-])c1ccc(F)cc1`: the inhibition was -0.91%.

As for `O=C1NC(=O)/C(=C/c2ccc(N3CCOCC3)o2)N1`, the inhibition is 12.2%.

As for `O=C1NC(=O)/C(=C\c2ccc(Sc3ccc(Cl)cc3)o2)N1`, the inhibition was 21.1%.

As to `Cc1nnc(SCC(=O)NNC(=O)c2ccco2)n1-c1ccccc1`, the inhibition is 6.15%.

Regarding `Cc1cccc(N2CC(C(=O)Nc3ccccc3N3CCOCC3)CC2=O)c1C` (stereo unspecified), the inhibition is -2.77%.

For `CCn1c(SCC(=O)Nc2cc(C)on2)nnc1-c1ccccc1`, the inhibition is -1.57%.

For `CCCCn1c(SCC(=O)Nc2cc(C)on2)nnc1-c1cccnc1`, the inhibition is -3.02%.

For the molecule `CCc1nc(SCC(=O)c2ccccc2)c2c(=O)n(C)c(=O)n(C)c2n1`, the inhibition was -11.9%.

With `CC1(c2ccc([N+](=O)[O-])cc2)NC(=O)N(CC(=O)Nc2cccnc2Cl)C1=O` (stereo unspecified), the inhibition was -4.51%.

On to `COc1cc(N=C2C(=O)N3c4c(cccc42)C(C)=CC3(C)C)cc(OC)c1`, for which the inhibition is -3.94%.

Turning to `CC1=CC(C)(C)N2C(=O)C3(C(C#N)=C(N)Oc4cc(O)ccc43)c3cccc1c32` (stereo unspecified), the inhibition was 4.05%.

`CN(C)c1oc(-c2ccco2)nc1S(=O)(=O)c1ccc(Br)cc1`: the inhibition was 10.3%.

As for `Cc1cc(NC(=O)c2coc(=O)c(Br)c2)ccc1C(C)C`, the inhibition is 10.6%.

Turning to `COc1ccccc1NC(=O)c1coc(=O)c(Br)c1`, the inhibition was 13.2%.

On to `CC(C)CNC(=O)c1coc(=O)c(Br)c1`, for which the inhibition was 12.1%.

`O=C(Nc1ccc(Br)cn1)c1ccc2ccccc2c1`: the inhibition is -12.4%.

Turning to `O=C(NCCc1ccc(F)cc1)c1coc(=O)c(Br)c1`, the inhibition was -6.83%.

On to `O=C(Nc1ccc(Br)cn1)c1cccc(C(=O)Nc2ccc(Br)cn2)c1`, for which the inhibition was -16%.

Consider `CCCN(CC(=O)Nc1ccccc1OC)C(=O)c1ccc2[nH]c3c(c2c1)CC(C)CC3` (stereo unspecified), for which the inhibition was 2.48%.

On to `C[C@@H]1NC(=O)[C@H](CC(N)=O)NC(=O)c2cc([N+](=O)[O-])cc(I)c2OCC[C@@H](C(=O)NC(CC(=O)O)C(N)=O)NC1=O` (stereo partly specified), for which the inhibition was 10.6%.

Regarding `Cc1csc(SC(C)C(=O)Nc2ccccc2C)n1` (stereo unspecified), the inhibition is -12.6%.

Take `Cc1ccc(C2=NC(C)(C)N=C2SCC(=O)Nc2ccc(Cl)cc2)cc1`: the inhibition was 2.26%.

On to `O=C(NC(=S)Nc1cc(-c2nc3ccccc3[nH]2)ccc1Cl)c1ccc2c(c1)OCO2`, for which the inhibition is 6.14%.

With `C[C@H]1CN([C@@H](C)CO)C(=O)CCCn2nncc2CO[C@@H]1CN(C)Cc1ccc(Cl)c(Cl)c1`, the inhibition was -0.91%.

`CCN(CC)c1ccc(/C=N/NS(=O)(=O)c2ccc(CNC(C)=O)cc2)cc1`: the inhibition was -3.65%.

For `COc1cccc(OCc2cc(/C=N/NC(=O)c3ccn[nH]3)ccc2OC)c1`, the inhibition was 0.65%.

As for `COC(=O)C1=C(N)N(c2ccc(F)cc2)C2=C(C(=O)CCC2)C1c1ccc2c(c1)OCO2` (stereo unspecified), the inhibition was -32.1%.

For the molecule `Cn1c(SCCOc2ccc(Cl)cc2)nnc1-c1ccncc1`, the inhibition is 3.6%.

With `Cn1c(SCCOc2ccc(F)cc2)nnc1-c1ccncc1`, the inhibition is -1.32%.

Regarding `CCOc1ccc(C(=O)NCC2CCCO2)cc1OCC` (stereo unspecified), the inhibition was 1.97%.

On to `CCOc1ccccc1NC(=S)NCC1CCCO1` (stereo unspecified), for which the inhibition is -2.09%.

For the molecule `CC(=O)c1c(C)[nH]c(C(=O)NCc2ccc(F)cc2)c1C`, the inhibition is -3.52%.

For the molecule `NC(=O)NC(=O)COC(=O)c1ccc(Cl)c(S(=O)(=O)N(Cc2ccccc2)c2ccc(Cl)cc2)c1`, the inhibition was -3.29%.

With `Cc1cccc(Nc2nc(-c3cccs3)cs2)n1`, the inhibition was 8.51%.

Take `O=C(O)c1ccc2c(c1Nc1ccccc1)C(=O)c1ccccc1C2=O`: the inhibition was -2.59%.

`CCNc1c(C(=O)O)ccc2c1C(=O)c1ccccc1C2=O`: the inhibition was 32.2%.

Take `COc1ccc(C(=O)NC2CC2)cc1OC1CCN(Cc2ccccc2F)CC1`: the inhibition was -1.16%.

As for `Nc1nnnn1/N=C/c1cccc(O)c1`, the inhibition is 9.19%.

In the case of `O=C(CSc1nc(O)c(C2CCCCC2)c(=O)[nH]1)NCC1CCCO1` (stereo unspecified), the inhibition was 14.4%.

Turning to `Cc1ccc(CNC(=O)C2CC(=O)N(c3ccc(OCC(=O)N4CCCC4)cc3)C2)cc1` (stereo unspecified), the inhibition is -0.42%.

Consider `O=C(c1ccc(Cl)cc1)c1cnc(-c2ccccc2)s1`, for which the inhibition was -2.61%.

`Cc1ccc(C=C2C=C(c3ccccc3)OC2=O)cc1`: the inhibition was 6.6%.

For `O=C1OC(c2ccc(F)cc2)=C/C1=C\c1ccc(O)cc1`, the inhibition was -0.55%.

As for `C=CCN(C(=O)Nc1ccc(OC)cc1)c1nnc(-c2ccncc2)s1`, the inhibition is -4.12%.

As to `Cc1cc(NC(=O)CCl)n(-c2nc3ccccc3s2)n1`, the inhibition is -1.34%.

As for `CC(=O)Nc1cc(C)nn1-c1nc2ccccc2s1`, the inhibition was -19.4%.

On to `O=C1CSC(c2ccc(Cl)cc2)N1c1cccnc1` (stereo unspecified), for which the inhibition is 3.17%.

Take `CCOC(=O)C1CCN(c2ncnc3c2cnn3-c2ccc(Cl)cc2)CC1`: the inhibition is -26.4%.

As to `CCOC(=O)C1CCCN(c2ncnc3c2cnn3-c2ccc(OC)cc2)C1` (stereo unspecified), the inhibition is -2.45%.

For `O=C(CCSc1ccc(Cl)cc1)c1ccco1`, the inhibition was 2.25%.

With `O=C(CSc1ccc(Cl)cc1)NNC(=O)c1ccco1`, the inhibition was 2.28%.

For `COc1ccc(NS(=O)(=O)c2cc(Cl)ccc2Cl)cc1S(=O)(=O)N1CCCCC1`, the inhibition was 10.3%.

Regarding `COc1ccc(NS(=O)(=O)c2cccc(Cl)c2)cc1S(=O)(=O)N1CCCCC1`, the inhibition is 2.26%.
